In PubChem BioAssay:
Calls of active or inactive are those of the source.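 The calls were made as follows, unless noted: active = inhibition above 20% together with a positive visual image hit; inconclusive = visual image hit but inhibition not above 20%; inactive = no visual image hit.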

Columns and labels:
[1] = inhibitors of TNFa-induced NFkB p65 translocation, primary screen, imaging, HUVEC, MLSMR starter and 10KST1 sets (AID 438); conditions: HUVEC TNFa-induced p65 nuclear translocation; cell count: measured here: nuclei count (cytotoxicity indicator), at 2.08 µM; inhibition: at 2 µM, stronger effect = higher value, 0% TNFa-plus-vehicle, 100% no-TNFa wells;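 also: compound added about 3h40 before a 20 min TNFalpha stimulation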;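 as to inhibition: signal is the nuclear over cytoplasmic p65 intensity ratio per well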
[2] = reduction of polyQ htt aggregates in cells – imaging, exon1htt(103Q)mCFP cells, high-content imaging, primary screen (AID 483;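 active = visual image review flags a hit and inhibition of aggregation exceeds 20%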;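 also: compound exposure lasted 3 days before fixation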;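 as to nuclei count: percent of the per-plate median nuclei count of sample wells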); conditions: exon1htt(103Q)mCFP cell line, aggregate imaging, at 2 µM; inhibition of aggregation: stronger effect = higher value; nuclei count: measured here: cell count, toxicity
[3] = endothelial E-selectin expression blockers – imaging, HUVEC, immunofluorescence, MLSMR starter and 10KST1 sets, primary screen (AID 487;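 active = visually confirmed hit in the image check and inhibition above 20%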;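 as to inhibition: signal is fraction of cell area covered by stained E-selectin grains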;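 as to nuclei count: 100% = median nuclei count of all wells on the same plate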); conditions: HUVEC TNFalpha-induced E-selectin immunofluorescence imaging, at 2 µM; inhibition: stronger effect = higher value; nuclei count: measured here: cell number, toxicity
[4] = target: Voltage-gated potassium channel subunit beta-2 (Rattus norvegicus) (UniProt P62483); assay: inhibitors of rat Kvbeta2 reductase activity – biochemical, NADPH fluorescence, primary screen (AID 622;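 active = fluorescence slope higher than the sample average by over 3 SD, cut at about -0.22 in these data, passing the limit was not always enough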;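 also: slope of raw intensity against log time taken from 70 to 1610 s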); conditions: recombinant KvBeta, 4-cyanobenzaldehyde reduction, at 10 µM, stronger effect = higher value
[5] = target: Voltage-gated potassium channel subunit beta-2 (Rattus norvegicus) (UniProt P62483); assay: enhancers of rat Kvbeta2 NADPH turnover – biochemical, NADPH fluorescence, primary screen (AID 623;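 active = NADPH fluorescence slope more negative than the mean of all samples by about 3 SD, 99.7% confidence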;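 also: fluorescence intensity change per second fitted from 20 to 320 s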); conditions: Recombinant KvBeta, NADPH fluorescence decrease slope, 10 min; at 10 µM; stronger effect = lower value
[6] = target: Alpha-2C adrenergic receptor (Homo sapiens) (UniProt P18825); assay: compounds altering alpha2C-coupled GIRK flux – cell-based, HEK293 alpha2C/GIRK1/2, thallium flux, primary screen (AID 624;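 active = fluorescence slope after compound addition differing from the mean of all screened samples at 99.7% confidence, in either direction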;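 also: slope of fluorescence ratio to pre-addition baseline per second over 15 to 24 s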); conditions: thallium flux BTC fluorescence, at 10 µM, actives lie on both sides
[7] = blockers of RIG-like receptor reporter activation – cell-based, Sendai virus stimulus, luciferase, 10K MLSCN set, TLR/RLR signaling modifier project, primary screen (AID 602276;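 active = inhibition at or above 50% at 10 µM; inactive = inhibition below 50%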;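 also: firefly luciferase from ISG56 promoter only with Renilla not read in this screen; 0% = Sendai virus plus DMSO and 100% = medium plus DMSO without virus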); conditions: HEK293 RL24 IRF3 luciferase reporter, at 10 µM, stronger effect = higher value
[8] = TLR3 IRF3 reporter activation blockers – cell-based, poly I:C stimulus, luciferase, 10K MLSCN set, primary screen (AID 602277;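 active = inhibition of the reporter signal at or above 50%; inactive = inhibition below 50%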); conditions: HEK293-TLR3 RL24 IRF3 luciferase reporter, at 10 µM, stronger effect = higher value

Sequence of Voltage-gated potassium channel subunit beta-2 (Rattus norvegicus) (P62483 whole entry, looked up): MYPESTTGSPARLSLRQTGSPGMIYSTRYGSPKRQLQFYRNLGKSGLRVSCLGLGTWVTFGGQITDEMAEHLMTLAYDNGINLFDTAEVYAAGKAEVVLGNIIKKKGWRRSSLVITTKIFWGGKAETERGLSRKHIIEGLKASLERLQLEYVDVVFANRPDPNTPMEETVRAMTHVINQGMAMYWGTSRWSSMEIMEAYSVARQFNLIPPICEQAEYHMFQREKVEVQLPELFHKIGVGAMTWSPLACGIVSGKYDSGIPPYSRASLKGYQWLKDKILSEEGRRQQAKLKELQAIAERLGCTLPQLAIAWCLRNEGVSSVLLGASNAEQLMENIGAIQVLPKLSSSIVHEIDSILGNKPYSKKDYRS
Sequence of Alpha-2C adrenergic receptor (Homo sapiens) (P18825 whole entry, looked up): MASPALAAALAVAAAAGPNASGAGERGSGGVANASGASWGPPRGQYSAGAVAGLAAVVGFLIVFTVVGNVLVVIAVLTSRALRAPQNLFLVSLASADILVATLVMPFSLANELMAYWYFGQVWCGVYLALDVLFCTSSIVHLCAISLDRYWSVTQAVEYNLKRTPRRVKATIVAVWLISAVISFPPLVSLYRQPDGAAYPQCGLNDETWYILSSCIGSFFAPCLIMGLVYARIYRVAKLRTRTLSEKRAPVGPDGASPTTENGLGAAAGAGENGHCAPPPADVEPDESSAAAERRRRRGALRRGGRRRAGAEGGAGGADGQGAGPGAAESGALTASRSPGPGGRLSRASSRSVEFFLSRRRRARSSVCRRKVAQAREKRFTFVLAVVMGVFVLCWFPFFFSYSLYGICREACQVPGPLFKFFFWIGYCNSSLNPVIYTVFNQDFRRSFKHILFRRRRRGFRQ

Structure (SMILES)	cell count [1]	inhibition [1]	inhibition of aggregation [2]	nuclei count [2]	inhibition [3]	nuclei count [3]	fluorescence slope [4]	NADPH fluorescence slope [5]	slope [6]	inhibition [7]	inhibition [8]
O=C(NCN1CCCCC1)c1cnccn1	604	-9.2% (inactive)	-3.4% (inactive)	102%	-101% (inactive)	115%	-0.425 (inactive)	-8.7e-05 (inactive)	0.00561 (inactive)	13.6% (inactive)	29% (inactive)
COc1cccc(CN2CCN(C(=O)c3ccco3)CC2)c1OC	513	13.6% (inactive)	-4.9% (inactive)	100%	-347% (inactive)	128%	-0.595 (inactive)	1.5e-05 (inactive)	0.00742 (inactive)	11.8% (inactive)	8.85% (inactive)
CCN(CCCNC(=O)C1CCN(S(=O)(=O)c2cccc3nonc23)CC1)Cc1ccccc1	297	16.9% (inactive)	14.3% (inactive)	92.7%	-72.5% (inactive)	110%	-0.43 (inactive)	-4.9e-05 (inactive)	0.00388 (inactive)	13.3% (inactive)	29.8% (inactive)
Cc1ccc(C(=O)CC2(O)C(=O)N(C)c3ccc(Br)cc32)c(C)c1 (centres undefined)	614	-5% (inactive)	-6.2% (inactive)	107%	-23.2% (inactive)	123%	-0.457 (inactive)	-5.1e-05 (inactive)	0.0058 (inactive)	15.6% (inactive)	31.5% (inactive)
CCc1nn(CC(=O)N2CCN(Cc3ccc4c(c3)OCO4)CC2)c(=O)c2cc3occc3n12	341	1.7% (inactive)	-11.1% (inactive)	90.2%	-0.9% (inactive)	105%	-0.353 (inactive)	-1.6e-05 (inactive)	0.00432 (inactive)	-5.95% (inactive)	-24.9% (inactive)
COc1ccc(CN(C2CCCC2)S(=O)(=O)c2ccc(-n3cnnn3)cc2)cc1OC	527	-5.8% (inactive)	-15% (inactive)	115%	-39.4% (inactive)	124%	-0.57 (inactive)	-1.6e-05 (inactive)	0.00406 (inactive)	15.1% (inactive)	18.9% (inactive)
COC(=O)[C@H](C)NC(=O)Nc1cccc(C(F)(F)F)c1	483	-2.7% (inactive)	29.8% (inactive)	85.5%	-98.7% (inactive)	109%	-0.537 (inactive)	2.9e-05 (inactive)	0.00446 (inactive)	-11.9% (inactive)	-5.94% (inactive)
Cn1c(=O)c2c(nc(-n3ccnc3)n2C)n(C)c1=O	311	-8.5% (inactive)	14.2% (inactive)	85.8%	-22.1% (inactive)	104%	-0.362 (inactive)	8.4e-06 (inactive)	0.00573 (inactive)	15.7% (inactive)	17.1% (inactive)
c1cc(CNc2ccc3c(c2)OCO3)ccn1	240	-3.9% (inactive)	17.7% (inactive)	83.7%	-91.7% (inactive)	112%	-0.48 (inactive)	-1.4e-05 (inactive)	0.00585 (inactive)	-9.22% (inactive)	13.6% (inactive)
